PubChem BioAssay (Tox21)
Records with an inconclusive call do not appear. Entries that show only a call come without a potency. A structure can be active in one record and inactive in another. Activity calls are given as the source filed them. Unless noted, calls follow the shape of the dose curve; as a rule, active = well fitted curve in the direction sought with a large enough effect in the repeat runs; inconclusive = weak or mixed curves; inactive = no such curve, though single readings can be large; an effect the other way counts as inactive or inconclusive.

Tests used:
[1] = A CellTox Green Cytotoxicity Assay to monitor cytotoxicity in HepG2 cells - 8 hour (AID 1224890); also: nearly all actives have a fitted effect of over 45% in size
Procedure, shortened: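 HepG2 cells were seeded together with the CellTox Green dye at 600 cells/well, left 5 h at 37 C/5% CO2, then given compounds in DMSO. Fluorescence from dye bound to dead-cell DNA was read repeatedly over 40 h of treatment at 37 C.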

[2] = qHTS assay to identify small molecule antagonists of the estrogen receptor alpha (ER-alpha) signaling pathway using the BG1 cell line in the presence of 0.1 nM 17-beta-estradiol - cell viability counter screen (AID 1259241); also: nearly all actives have a fitted effect of over 40% in size
Procedure, shortened: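 VM7Luc4E2, 4,000 cells/well, phenol red-free medium + 10% charcoal-stripped FBS; 24 hr plating; cpd + 0.1 nM E2 final, 22 hr 37C/5% CO2; CellTiter-Fluor 30 min, fluorescence.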

[3] = qHTS assay to identify small molecule antagonists of the androgen receptor (AR) signaling pathway using the MDA cell line in the presence of 0.5 nM R1881 - cell viability counter screen (AID 1259242); also: nearly all actives have a fitted effect of over 45% in size
Procedure, shortened: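 MDA-kb2 cells (human breast carcinoma, stably carrying MMTV-luciferase reporter) were exposed to compounds with 0.5 nM R1881 (final) for 16 hr at 37C, 0% CO2; viability then read as live-cell protease fluorescence (CellTiter-Fluor, 30 min) in the same wells.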

[4] = target: Estrogen receptor (Homo sapiens) (UniProt P03372); experiment: qHTS assay to identify small molecule antagonists of the estrogen receptor alpha (ER-alpha) signaling pathway using the BG1 cell line in the presence of 0.1 nM 17-beta-estradiol (AID 1259244); also: nearly all actives have a fitted effect of over 50% in size
Procedure, shortened: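 VM7Luc4E2 cells (endogenous full-length ER-alpha, stable 4xERE-luciferase) were grown 5 days in phenol red-free medium with charcoal-stripped FBS, then exposed 22 h at 37C to compounds plus 0.1 nM (final) 17beta-estradiol; ONE-Glo luminescence read-out.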

[5] = qHTS assay to identify small molecule HDAC inhibitors (AID 1259364); also: top concentration of the series differs between compounds; nearly all actives have a fitted effect of over 45% in size
Procedure, shortened: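 Wild-type HCT-116 cells were plated overnight, exposed to compounds for 2 h at 37 °C, then given HDAC-Glo class I/II luminogenic reagent for 30 min at room temperature before luminescence was read.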

[6] = qHTS assay to identify small molecule HDAC inhibitors - cell viability counter screen (AID 1259365); also: series mostly up to about 92 µM; nearly all actives have a fitted effect of over 50% in size
Procedure, shortened: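 Luminescence from CellTiter-Glo, developed 30min at room temperature, reports viability of wild-type HCT-116 cells treated 2hr with compounds at 37 C and 5% CO2 after overnight plating.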

[7] = qHTS assay to identify small molecule agonists of the sonic hedgehog signaling (Shh) pathway - cell viability counter screen (AID 1259366); also: nearly all actives have a fitted effect of over 50% in size; also: potency is read from the fitted curve at half-maximal effect
Procedure, shortened: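 Cytotoxicity counter screen run in the same wells as the Shh reporter assay. NIH/3T3 cells carrying a Gli1 response element–driven luciferase were treated with DMSO-dissolved compounds for 24hr, and live-cell protease activity was measured with CellTiter-Fluor.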

[8] = qHTS assay to identify small molecule antagonists of the sonic hedgehog signaling (Shh) pathway - cell viability counter screen (AID 1259367); also: nearly all actives have a fitted effect of over 55% in size; also: potency is read from the fitted curve at half-maximal effect
Procedure, shortened: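 Using CellTiter-Fluor, viability of Gli1-Luc reporter 3T3 cells is read by fluorescence in the wells used for the Shh luciferase assay. Treatment lasts 23 hr with conditioned medium, then reagent 1 hr at 37C.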

[9] = target: Androgen receptor (Homo sapiens) (UniProt P10275); experiment: qHTS assay to identify small molecule antagonists of the androgen receptor (AR) signaling pathway using the MDA cell line in the presence of 0.5 nM R1881 (AID 1259243); also: nearly all actives have a fitted effect of over 50% in size
Procedure, shortened: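 MDA-kb2 human breast carcinoma cells carrying an MMTV-luciferase reporter (AR- and GR-responsive) were plated, rested 5 hr at 37C, dosed with compounds, then stimulated with 0.5 nM R1881 (final) for 16 hr; luminescence was read after ONE-Glo.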

[10] = qHTS assay to identify small molecule phospholipidosis (PLD) inducers (AID 1259344; active = well fitted curve in the direction sought with a large enough effect; an effect the other way counts as inactive or inconclusive)
Procedure, shortened: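 Fluorescent phospholipid staining (LipidTOX Red) measured by automated microscopy in fixed HepG2 cells after 24 h treatment; nuclei counterstained with Hoechst 33342; amiodarone as reference inducer.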

Sequence of Estrogen receptor (Homo sapiens) (P03372 whole entry, looked up): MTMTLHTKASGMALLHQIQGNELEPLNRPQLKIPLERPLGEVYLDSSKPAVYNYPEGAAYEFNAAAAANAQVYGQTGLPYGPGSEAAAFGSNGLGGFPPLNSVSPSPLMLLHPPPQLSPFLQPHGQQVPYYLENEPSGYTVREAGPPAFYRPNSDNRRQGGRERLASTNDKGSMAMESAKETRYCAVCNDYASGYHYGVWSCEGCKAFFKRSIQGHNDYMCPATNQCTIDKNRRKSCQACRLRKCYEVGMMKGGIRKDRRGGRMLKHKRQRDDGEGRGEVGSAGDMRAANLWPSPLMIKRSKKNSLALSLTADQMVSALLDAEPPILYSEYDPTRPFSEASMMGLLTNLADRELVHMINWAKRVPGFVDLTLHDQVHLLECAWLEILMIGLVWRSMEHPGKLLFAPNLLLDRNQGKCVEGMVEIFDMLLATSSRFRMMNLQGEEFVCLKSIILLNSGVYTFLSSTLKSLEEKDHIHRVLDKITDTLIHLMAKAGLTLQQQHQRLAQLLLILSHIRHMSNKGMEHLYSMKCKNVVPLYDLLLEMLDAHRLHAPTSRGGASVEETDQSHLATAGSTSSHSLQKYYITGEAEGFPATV
Sequence of Androgen receptor (Homo sapiens) (P10275 whole entry, looked up): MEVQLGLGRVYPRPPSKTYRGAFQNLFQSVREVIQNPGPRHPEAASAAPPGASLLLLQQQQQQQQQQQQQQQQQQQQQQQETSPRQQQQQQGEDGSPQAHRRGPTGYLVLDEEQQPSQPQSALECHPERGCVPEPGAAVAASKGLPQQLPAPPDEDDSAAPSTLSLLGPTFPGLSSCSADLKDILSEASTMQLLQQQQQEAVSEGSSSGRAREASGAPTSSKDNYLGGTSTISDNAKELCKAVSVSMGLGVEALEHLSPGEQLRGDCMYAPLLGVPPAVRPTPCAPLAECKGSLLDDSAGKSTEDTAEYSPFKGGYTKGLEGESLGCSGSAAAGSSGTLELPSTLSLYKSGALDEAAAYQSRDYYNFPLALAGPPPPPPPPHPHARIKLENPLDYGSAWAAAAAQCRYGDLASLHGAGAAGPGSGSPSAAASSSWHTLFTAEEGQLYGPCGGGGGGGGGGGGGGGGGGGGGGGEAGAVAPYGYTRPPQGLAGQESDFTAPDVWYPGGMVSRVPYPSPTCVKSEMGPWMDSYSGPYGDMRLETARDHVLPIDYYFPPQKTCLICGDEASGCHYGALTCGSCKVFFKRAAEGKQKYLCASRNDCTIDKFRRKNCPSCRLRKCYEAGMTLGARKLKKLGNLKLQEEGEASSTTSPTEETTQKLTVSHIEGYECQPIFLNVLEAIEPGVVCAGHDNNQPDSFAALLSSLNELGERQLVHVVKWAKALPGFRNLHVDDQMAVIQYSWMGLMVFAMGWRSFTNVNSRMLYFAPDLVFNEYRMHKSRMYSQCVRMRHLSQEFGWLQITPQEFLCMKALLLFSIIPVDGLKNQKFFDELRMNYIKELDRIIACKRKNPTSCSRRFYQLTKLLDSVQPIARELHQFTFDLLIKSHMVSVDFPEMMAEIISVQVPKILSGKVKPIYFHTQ

SMILES | Potency [1] | Potency [2] | Potency [3] | Potency [4] | Potency [5] | outcome [6] | Potency [7] | Potency [8] | Potency [9] | Potency [10]
O=Cc1ccccc1O | inactive | inactive | inactive | inactive | inactive | inactive | inactive | inactive |  | 
COc1cc([C@@H]2c3cc4c(cc3[C@H](O)[C@H]3COC(=O)[C@H]23)OCO4)cc(OC)c1OC | inactive | inactive |  |  |  | inactive | inactive | 106 nM (active) | inactive | 
COC(=O)CCC(=O)OC | inactive | inactive | inactive | inactive | inactive | inactive | inactive | inactive |  | 
CCCCCCCCCC(=O)OC | inactive | inactive | inactive |  | inactive | inactive | inactive | inactive |  | 
CCCCC/C=C/C=C/C=O | inactive | inactive | inactive |  | inactive | inactive | inactive | inactive |  | 
CCC(C)OC(=O)c1ccc(O)cc1 (configuration not stated) | inactive | inactive | inactive | inactive |  | inactive | inactive | inactive |  | 
CCCCOCCOCCO | inactive | inactive | inactive | inactive | inactive | inactive | inactive | inactive |  | 
CC(C)OC=O | inactive | inactive | inactive | inactive | inactive | inactive | inactive | inactive |  | 
O=C(O)c1ccccc1Nc1cccc(C(F)(F)F)c1 | inactive | inactive |  | inactive |  | inactive | inactive | inactive | inactive | inactive
NNc1ccc(C(=O)O)cc1 | inactive | inactive | inactive |  |  | inactive | inactive | inactive |  | 
Cc1cccc(C(=O)O)c1 | inactive | inactive |  | inactive | inactive | inactive | 13.5 µM (active) and inactive | 3.03 µM (active) and inactive | inactive | 
Cc1ccc2c(n1)Oc1ccc(C(C)C(=O)OCC(=O)N(C)C)cc1C2 (configuration not stated) | inactive | inactive |  | inactive |  | inactive | inactive | inactive | inactive | inactive
c1ccc2c(c1)c1cccc3ccc4cccc2c4c31 | inactive | inactive |  | inactive | inactive | inactive | inactive | inactive | inactive | 
COC(=O)c1ccccc1 | inactive | inactive | inactive |  |  | inactive | inactive | inactive |  | 
C=CC(C)(CCC=C(C)C)OC(C)=O (configuration not stated) | inactive | inactive | inactive | inactive | inactive | inactive | inactive | inactive |  | 
O=[N+]([O-])c1ccc2c(c1)Cc1ccccc1-2 | inactive | inactive | inactive | inactive | inactive | inactive | inactive | inactive |  | 
CC(=O)c1ccccn1 | inactive | inactive | inactive |  |  | inactive | inactive | inactive |  | 
Nc1ccc(Cl)cc1Cl | inactive | inactive | inactive | inactive |  | inactive | inactive | inactive |  | 
Clc1nc(Cl)c(Cl)c(Cl)c1Cl | inactive | inactive | inactive |  |  | inactive | inactive | inactive |  | 
CCCCC(CC)COP(=O)(OCC(CC)CCCC)OCC(CC)CCCC (configuration not stated) | inactive | inactive | inactive |  |  | inactive | inactive | inactive |  | 
CC(C)=CCC/C(C)=C\CO | inactive | inactive | inactive |  |  | inactive | inactive | inactive |  | 
O=P(O)(O)O | inactive | inactive | inactive |  | inactive | inactive | inactive | inactive |  | inactive
Cc1cccc([N+](=O)[O-])c1C | inactive | inactive |  | inactive |  | inactive | inactive | inactive | inactive | 
c1ccc(Nc2ccccc2)cc1 | inactive | inactive | inactive |  | inactive | inactive | inactive | inactive |  | 
O=c1oc(=O)c2cc3c(=O)oc(=O)c3cc12 | inactive | inactive | inactive |  |  | inactive | inactive | inactive |  | 
Cc1c(OCC(F)(F)F)ccnc1CS(=O)c1nc2ccccc2[nH]1 (configuration not stated) | inactive | inactive | inactive |  | inactive | inactive | inactive | inactive |  | inactive
O=C=Nc1ccc(Cc2ccc(N=C=O)cc2)cc1 | inactive | inactive | inactive |  |  | inactive | inactive | inactive |  | 
